{
  "source": "PubChem BioAssay (EPA / NIEHS)",
  "note": "Records with an inconclusive call do not appear. Activity calls are given as the source filed them. How the source made its calls, unless noted: active means hit-call score of the fitted dose curve at least 0.9, where 1 is the maximum; inactive means score below 0.9.",
  "data": [
    {"test": "CCTE_Harrill_HTTr_CellCount_MCF7: CCTE's Cell Proliferation Assessment for the High-Throughput Transcriptomics (HTTr) Platform, Harrill Lab (AID 2284012; active means hit-call score of the fitted dose curve at least 0.9, where 1 is the maximum;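 further: intended direction is loss of nuclei count meaning fewer cells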)", "procedure,_shortened": "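For this full-screen endpoint, MCF-7 cultures received eight compound dilutions for six hours. Well nuclei counts from Hoechst imaging were analyzed relative to DMSO.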", "values": [
      {"compound": "CCCCCCCC1CCC(=O)O1", "note": "(stereo not given)", "outcome": "inactive"},
      {"compound": "OCc1ccccc1", "outcome": "inactive"},
      {"compound": "CC(C)C(=O)Nc1ccc([N+](=O)[O-])c(C(F)(F)F)c1", "outcome": "inactive"},
      {"compound": "NC(=O)N(O)[C@@H]1COc2cc(OCc3ccccc3)ccc21", "outcome": "inactive"},
      {"compound": "CCCCC(CC)C(=O)OCCOCCOCCOC(=O)C(CC)CCCC", "note": "(stereo not given)", "outcome": "inactive"},
      {"compound": "CCc1ccc(O)c(C(C)(C)C)c1", "outcome": "inactive"},
      {"compound": "c1ccc(C(O[C@@H]2CCCN(CCc3ccc4c(c3)OCO4)C2)c2ccccc2)cc1", "outcome": "inactive"},
      {"compound": "COc1cc2c(c(OC)c1OC)-c1ccc(OC)c(=O)cc1[C@@H](NC(C)=O)CC2", "outcome": "inactive"},
      {"compound": "OC(CCl)CCl", "outcome": "inactive"},
      {"compound": "COS(C)(=O)=O", "outcome": "inactive"},
      {"compound": "O=S(=O)(O)c1ccc(N=Nc2c(O)ccc3cc(S(=O)(=O)O)ccc23)cc1", "outcome": "inactive"},
      {"compound": "O=C1CN(N=Cc2ccc([N+](=O)[O-])o2)C(=O)N1", "outcome": "inactive"},
      {"compound": "CCCCCCCC/C=C\\CCCCCCCC(=O)OC[C@@H](O)[C@H]1OC[C@H](O)[C@H]1O", "outcome": "inactive"},
      {"compound": "Cc1ncc([C@@H](CCCCCCc2ccc3c(n2)NCCC3)CC(=O)O)cn1", "AC50": "0.321 µM (active)"},
      {"compound": "C=CN1CCCC1=O", "outcome": "inactive"},
      {"compound": "CCOc1ccc2[nH]cc(C(=O)NCc3ccccc3)c(=O)c2n1", "outcome": "inactive"}
    ]},
    {"test": "CCTE_Shafer_MEA_acute_burst_number: CCTE's Neural Acute Assay for Single-Electrode Bursts, Shafer Lab (AID 2284013)", "procedure,_shortened": "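Burst totals were derived with adaptive spike detection (8x rms threshold) on filtered signals from rat cortical cultures; change relative to pre-treatment baseline after 40-min compound exposure (0.03-40 uM) was fitted in the negative direction against DMSO.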", "values": [
      {"compound": "CC[C@H](C)C(=O)O[C@H]1C[C@H](O)C=C2C=C[C@H](C)[C@H](CC[C@@H](O)C[C@@H](O)CC(=O)O)[C@H]21", "outcome": "inactive"},
      {"compound": "CCCCCCCC1CCC(=O)O1", "note": "(stereo not given)", "outcome": "inactive"},
      {"compound": "OCc1ccccc1", "outcome": "inactive"},
      {"compound": "CC(C)C(=O)Nc1ccc([N+](=O)[O-])c(C(F)(F)F)c1", "outcome": "inactive"},
      {"compound": "CCCc1ccccc1", "outcome": "inactive"},
      {"compound": "CCCCC(CC)C(=O)OCCOCCOCCOC(=O)C(CC)CCCC", "note": "(stereo not given)", "outcome": "inactive"},
      {"compound": "CCc1ccc(O)c(C(C)(C)C)c1", "AC50": "1.03 µM (active)"},
      {"compound": "c1ccc(C(O[C@@H]2CCCN(CCc3ccc4c(c3)OCO4)C2)c2ccccc2)cc1", "outcome": "inactive"},
      {"compound": "COc1cc2c(c(OC)c1OC)-c1ccc(OC)c(=O)cc1[C@@H](NC(C)=O)CC2", "AC50": "34 µM (active)"},
      {"compound": "OC(CCl)CCl", "outcome": "inactive"},
      {"compound": "C=CCc1cc(S(=O)(=O)c2ccc(O)c(CC=C)c2)ccc1O", "outcome": "inactive"},
      {"compound": "O=S(=O)(O)c1ccc(N=Nc2c(O)ccc3cc(S(=O)(=O)O)ccc23)cc1", "outcome": "inactive"},
      {"compound": "Cn1c(=O)c2[nH]cnc2n(C)c1=O", "outcome": "inactive"},
      {"compound": "COc1cc(C(C)C)c2c(c1)S(=O)(=O)N(COc1cc(=O)n3cccc(OCCN4CCCCC4)c3n1)C2=O", "outcome": "inactive"},
      {"compound": "COCc1nnc(-c2ccc[n+]([O-])c2)n1-c1c(Cl)c(Cl)cc2[nH]c(=O)c(=O)[nH]c12", "outcome": "inactive"},
      {"compound": "CCCCCCCC/C=C\\CCCCCCCC(=O)OC[C@@H](O)[C@H]1OC[C@H](O)[C@H]1O", "outcome": "inactive"},
      {"compound": "c1ccc2cc3ccccc3cc2c1", "AC50": "0.0075 µM (active)"},
      {"compound": "Cc1ncc([C@@H](CCCCCCc2ccc3c(n2)NCCC3)CC(=O)O)cn1", "outcome": "inactive"}
    ]},
    {"test": "CCTE_Shafer_MEA_acute_burst_duration_mean: CCTE's Neural Acute Assay for Mean Burst Duration, Shafer Lab (AID 2284014);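 further: hits are decreases in mean burst duration relative to DMSO controls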", "procedure,_shortened": "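Acute exposure of mature rat cortical networks (DIV 13 or 15) grown on microelectrode arrays to 0.03-40 uM compound. Mean burst duration compared with the 40-min pre-dose baseline over a 40-min post-dose recording at 37 C.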", "values": [
      {"compound": "CC[C@H](C)C(=O)O[C@H]1C[C@H](O)C=C2C=C[C@H](C)[C@H](CC[C@@H](O)C[C@@H](O)CC(=O)O)[C@H]21", "outcome": "inactive"},
      {"compound": "CCCCCCCC1CCC(=O)O1", "note": "(stereo not given)", "outcome": "inactive"},
      {"compound": "OCc1ccccc1", "outcome": "inactive"},
      {"compound": "CC(C)C(=O)Nc1ccc([N+](=O)[O-])c(C(F)(F)F)c1", "outcome": "inactive"},
      {"compound": "CCCc1ccccc1", "outcome": "inactive"},
      {"compound": "CCCCC(CC)C(=O)OCCOCCOCCOC(=O)C(CC)CCCC", "note": "(stereo not given)", "outcome": "inactive"},
      {"compound": "CCc1ccc(O)c(C(C)(C)C)c1", "AC50": "30 µM (active)"},
      {"compound": "c1ccc(C(O[C@@H]2CCCN(CCc3ccc4c(c3)OCO4)C2)c2ccccc2)cc1", "outcome": "inactive"},
      {"compound": "COc1cc2c(c(OC)c1OC)-c1ccc(OC)c(=O)cc1[C@@H](NC(C)=O)CC2", "outcome": "inactive"},
      {"compound": "OC(CCl)CCl", "outcome": "inactive"},
      {"compound": "C=CCc1cc(S(=O)(=O)c2ccc(O)c(CC=C)c2)ccc1O", "outcome": "inactive"},
      {"compound": "O=S(=O)(O)c1ccc(N=Nc2c(O)ccc3cc(S(=O)(=O)O)ccc23)cc1", "outcome": "inactive"},
      {"compound": "Cn1c(=O)c2[nH]cnc2n(C)c1=O", "outcome": "inactive"},
      {"compound": "COc1cc(C(C)C)c2c(c1)S(=O)(=O)N(COc1cc(=O)n3cccc(OCCN4CCCCC4)c3n1)C2=O", "AC50": "5 µM (active)"},
      {"compound": "COCc1nnc(-c2ccc[n+]([O-])c2)n1-c1c(Cl)c(Cl)cc2[nH]c(=O)c(=O)[nH]c12", "outcome": "inactive"},
      {"compound": "CCCCCCCC/C=C\\CCCCCCCC(=O)OC[C@@H](O)[C@H]1OC[C@H](O)[C@H]1O", "outcome": "inactive"},
      {"compound": "c1ccc2cc3ccccc3cc2c1", "outcome": "inactive"},
      {"compound": "Cc1ncc([C@@H](CCCCCCc2ccc3c(n2)NCCC3)CC(=O)O)cn1", "outcome": "inactive"}
    ]},
    {"test": "CCTE_Shafer_MEA_acute_per_burst_spike_number_mean: CCTE's Neural Acute Assay for Average Number of Spikes Per Burst, Shafer Lab (AID 2284015);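 further: hits are decreases in mean spikes per burst versus baseline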", "procedure,_shortened": "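Percent change in mean spikes per single-electrode burst is compared between a 40 min baseline and a 40 min recording with compound (0.03-40 uM). Cultures were rat cortical neurons on MEA plates at DIV 13 or 15, recorded at 37 C, with DMSO as the negative control.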", "values": [
      {"compound": "CC[C@H](C)C(=O)O[C@H]1C[C@H](O)C=C2C=C[C@H](C)[C@H](CC[C@@H](O)C[C@@H](O)CC(=O)O)[C@H]21", "outcome": "inactive"},
      {"compound": "CCCCCCCC1CCC(=O)O1", "note": "(stereo not given)", "outcome": "inactive"},
      {"compound": "OCc1ccccc1", "outcome": "inactive"},
      {"compound": "CC(C)C(=O)Nc1ccc([N+](=O)[O-])c(C(F)(F)F)c1", "AC50": "4.66 µM (active)"},
      {"compound": "CCCc1ccccc1", "outcome": "inactive"},
      {"compound": "CCCCC(CC)C(=O)OCCOCCOCCOC(=O)C(CC)CCCC", "note": "(stereo not given)", "outcome": "inactive"},
      {"compound": "CCc1ccc(O)c(C(C)(C)C)c1", "AC50": "30.3 µM (active)"},
      {"compound": "c1ccc(C(O[C@@H]2CCCN(CCc3ccc4c(c3)OCO4)C2)c2ccccc2)cc1", "outcome": "inactive"},
      {"compound": "COc1cc2c(c(OC)c1OC)-c1ccc(OC)c(=O)cc1[C@@H](NC(C)=O)CC2", "outcome": "inactive"},
      {"compound": "OC(CCl)CCl", "outcome": "inactive"},
      {"compound": "C=CCc1cc(S(=O)(=O)c2ccc(O)c(CC=C)c2)ccc1O", "outcome": "inactive"},
      {"compound": "O=S(=O)(O)c1ccc(N=Nc2c(O)ccc3cc(S(=O)(=O)O)ccc23)cc1", "outcome": "inactive"},
      {"compound": "Cn1c(=O)c2[nH]cnc2n(C)c1=O", "outcome": "inactive"},
      {"compound": "COc1cc(C(C)C)c2c(c1)S(=O)(=O)N(COc1cc(=O)n3cccc(OCCN4CCCCC4)c3n1)C2=O", "outcome": "inactive"},
      {"compound": "COCc1nnc(-c2ccc[n+]([O-])c2)n1-c1c(Cl)c(Cl)cc2[nH]c(=O)c(=O)[nH]c12", "AC50": "8.06 µM (active)"},
      {"compound": "CCCCCCCC/C=C\\CCCCCCCC(=O)OC[C@@H](O)[C@H]1OC[C@H](O)[C@H]1O", "outcome": "inactive"},
      {"compound": "c1ccc2cc3ccccc3cc2c1", "outcome": "inactive"},
      {"compound": "Cc1ncc([C@@H](CCCCCCc2ccc3c(n2)NCCC3)CC(=O)O)cn1", "outcome": "inactive"}
    ]}
  ]
}
